High-throughput results as filed in PubChem BioAssay.
A selection: hits, their analogues and other compounds. The true share with any hit is near 4%.
Shn3 inh set2: inhibitors of Schnurri-3 3'UTR reporter in osteoblasts. Clone20 osteoblast Shn3 3'UTR firefly luciferase, 24 h. inhibition, % at 12.5 µM. 360,000 tested, 0.52% active;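 active = mean inhibition of at least 75% with every replicate also reaching 75%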
Gli-Sufu antag: antagonists of Gli-Sufu signaling; Sufu-KO-LIGHT fibroblasts, Gli luciferase reporter luminescence; inhibition, % at 5 µM; 340,000 tested, 0.74% active;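 active = inhibition above about 55%, limit read from the data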
Mdm2 MdmX PPI: inhibitors of human Mdm2/MdmX interaction; 330,000 tested, 3% active; SaOS-2 split-luciferase Mdm2/MdmX complementation, luminescence; inhibition, % at 8 µM;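 active = inhibition of at least 50% at 8 µM in the primary screen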
Target sequence (O15151 whole entry, looked up): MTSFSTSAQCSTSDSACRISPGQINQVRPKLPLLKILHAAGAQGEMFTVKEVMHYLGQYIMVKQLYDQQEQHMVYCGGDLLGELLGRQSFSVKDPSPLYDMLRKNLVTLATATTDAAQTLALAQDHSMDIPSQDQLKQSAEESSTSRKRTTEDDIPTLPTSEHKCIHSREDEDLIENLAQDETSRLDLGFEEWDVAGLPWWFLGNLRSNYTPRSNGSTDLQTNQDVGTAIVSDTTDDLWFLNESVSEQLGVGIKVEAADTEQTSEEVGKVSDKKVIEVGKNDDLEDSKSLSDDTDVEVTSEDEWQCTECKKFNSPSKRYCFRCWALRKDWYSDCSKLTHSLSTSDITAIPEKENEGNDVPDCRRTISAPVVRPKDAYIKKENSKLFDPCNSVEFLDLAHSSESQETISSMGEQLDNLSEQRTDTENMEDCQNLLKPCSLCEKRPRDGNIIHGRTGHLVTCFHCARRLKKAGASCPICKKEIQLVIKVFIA
Target sequence (Q00987 whole entry, looked up): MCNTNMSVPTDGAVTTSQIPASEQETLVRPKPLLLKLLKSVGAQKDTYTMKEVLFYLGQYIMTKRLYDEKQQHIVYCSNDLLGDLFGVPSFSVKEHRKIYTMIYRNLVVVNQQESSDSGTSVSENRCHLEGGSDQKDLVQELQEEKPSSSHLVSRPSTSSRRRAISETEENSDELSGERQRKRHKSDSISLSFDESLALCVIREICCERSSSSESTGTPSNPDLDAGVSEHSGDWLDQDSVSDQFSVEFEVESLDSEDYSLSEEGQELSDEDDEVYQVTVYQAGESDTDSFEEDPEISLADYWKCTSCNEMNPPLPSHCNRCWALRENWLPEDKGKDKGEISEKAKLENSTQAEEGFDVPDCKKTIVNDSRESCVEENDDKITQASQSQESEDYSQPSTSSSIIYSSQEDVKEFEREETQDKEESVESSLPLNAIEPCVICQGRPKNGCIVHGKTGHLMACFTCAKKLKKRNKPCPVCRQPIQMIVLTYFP
PAX8 reporter: lowers PAX8-driven luciferase in RMG-I cells. AID 652154. RMG-I TPO-luciferase reporter, SteadyGlo, 24 h. 360,000 tested, 1.2% active. inhibition, % at 12.6 µM;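 active = mean replicate inhibition at least 60% with every replicate also reaching 60%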;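 note: luciferase light reporting Pax8 driven TPO promoter activity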
CSC inhib: cancer stem cell inhibition; cancer stem cell-like cells viability, luminescence; inhibition, % at 7.5 µM; 300,000 tested, 1.1% active; AID 2717; in the data active = inhibition above about 75%; tested in HMLE shEcad cells
Beta cell apopt: beta cell apoptosis inhibition; INS-1E cytokine-induced death, ATP luminescence, 48 h; percent of positive-control rescue, neutral wells zero; protection from apoptosis, % (concentration not given with the values); 300,000 tested, 0.8% active; AID 435005;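 active = Every replicate reaches about 75%, or at least half do and their mean reaches it too, limit read from the data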;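 note: higher means more ATP so stronger rescue from cytokine killing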
Mdm2-MdmX conf: confirmation of human Mdm2/MdmX interaction inhibitors; shares compounds with Mdm2 MdmX PPI; Mdm2-MdmX binding, luminescent assay; inhibition, % at 8 µM; 10,000 tested, 55% active; in the data active = inhibition above about 40%
FLuc counter: full-length luciferase inhibition in Mdm2/MdmX counter-screen; 6,200 tested, 77% active; SaOS-2 full-length luciferase counterscreen, luminescence; inhibition, % at 8 µM; AID 504607; shares compounds with Mdm2 MdmX PPI;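 active = mean inhibition at 8 µM reaching about 37%, which flags the compound as non-specific, limit read from the data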;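 note: p53-null SaOS-2 cells with luciferase driven by a doxycycline-inducible promoter; compound on cells about two nights before reading with doxycycline added after day one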
Gli-Sufu confirm: Gli-SUFU antagonism confirmation, single concentration. shares compounds with Gli-Sufu antag. 2,500 tested, 40% active. inhibition, % at 5 µM. AID 602428. Sufu-KO-LIGHT cells, Gli luciferase reporter, luminescence;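 active = mean inhibition at 5 µM reaching about 45%, limit read from the data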
Gli cytotox: cytotoxicity counter-screen for Gli-SUFU antagonists | AID 651994 | Sufu-KO-LIGHT cells cytotoxicity, ATP luminescence | shares compounds with Gli-Sufu antag | 2,500 tested, 32% active | cytotoxicity, % at 5 µM;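 active = mean cytotoxicity at 5 µM above about 25%, limit read from the data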;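 note: cells exposed to compound overnight for roughly 16 to 18 hours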
Wnt3a cs: inhibits Wnt3a reporter, counter-screen for Gli-SUFU antagonists; shares compounds with Gli-Sufu antag; Wnt-LIGHT cells, Wnt3a-driven luciferase reporter, luminescence; inhibition, % at 6.25 µM; 2,500 tested, 20% active; AID 651995;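 active = mean inhibition above about 25%, limit read from the data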
Hits are given with their value; - = inactive; ? = inconclusive; . = not tested or not shown.

SMILES	Shn3 inh set2	Gli-Sufu antag	Mdm2 MdmX PPI	PAX8 reporter	CSC inhib	Beta cell apopt	Mdm2-MdmX conf	FLuc counter	others
COCCn1c(=NC(=O)c2sc3ccccc3c2Cl)sc2cc(S(N)(=O)=O)ccc21	-	-	-	-	-	-	.	.
CCCc1sc(N/N=C/c2ccccn2)nc1-c1ccc(Br)cc1	-	64	75	.	126	111	-	.	Gli-Sufu confirm=80;Gli cytotox=-;Wnt3a cs=88
COC(=O)CCSc1cc(NCCOC(C)=O)c([N+](=O)[O-])c2nonc12	-	-	-	-	-	-	.	.
Cc1ccc(CSc2ccc3nnc(-c4cccnc4)n3n2)cc1	-	-	-	.	-	-	.	.	Gli-Sufu confirm=-;Gli cytotox=-;Wnt3a cs=-
C[C@H](CO)N1C[C@H](C)[C@@H](CN(C)CC2CCCCC2)OCCCC[C@H](C)Oc2ccc(NC(=O)C3CCCCC3)cc2C1=O	.	.	.	-	.	.	.	.
CCCCC(=O)NC(c1ccc(Cl)cc1Cl)c1ccc2cccnc2c1O (stereo not drawn)	93	86	77	66	109	85	87	51	Gli-Sufu confirm=83;Gli cytotox=34;Wnt3a cs=82
CCCC(=O)Nc1ccc2c(c1)C(=O)N(C)[C@H]1CC[C@@H](CC(=O)NCCc3ccccc3)O[C@H]1CO2	.	.	.	-	.	.	.	.
CCOC(=O)c1c(C)n(-c2ccc(C)cc2)c2ccc(OCC(O)CNCCCO)cc12 (stereo not drawn)	-	-	89	-	-	-	-	.
N#Cc1cccc(-c2ccc3c(c2)[C@H]2[C@H](CCN2C(=O)CN2CCOCC2)[C@H](CO)N3)c1	.	.	.	-	.	.	.	.
COc1ccc(Cn2c(-c3ccc(C)cc3)c[n+]3ccccc23)cc1	-	85	62	88	-	93	-	65	Gli-Sufu confirm=86;Gli cytotox=29;Wnt3a cs=36
COCCNC(=O)C[C@H]1C[C@H]2c3cc(NS(=O)(=O)c4ccc(F)cc4)ccc3O[C@H]2[C@@H](CO)O1	.	.	.	-	.	.	.	.
COc1ccc(C(=O)N/N=C(\Cc2ncc[nH]2)c2ccccc2)cc1	-	-	54.1	-	-	-	42.1	-
COC(=O)c1c(C)[nH]c(C(=O)OCC(=O)N(CC(C)C)c2c(N)n(Cc3ccccc3)c(=O)[nH]c2=O)c1C	-	-	-	-	-	-	.	.
O=S(=O)(N[C@H]1CC[C@@H](CCn2cc(C3(O)CCCC3)nn2)O[C@@H]1CO)c1ccccc1	.	.	.	-	.	.	.	.
CCC(=O)NC(c1ccc(C)cc1)c1ccc2cccnc2c1O (stereo not drawn)	90	89	79	92	-	-	86	-	Gli-Sufu confirm=82;Gli cytotox=42;Wnt3a cs=83
COc1ccccc1C#Cc1cnc2c(c1)C(=O)N([C@H](C)CO)C[C@@H](C)[C@H](CN(C)C(=O)c1ccc3c(c1)OCO3)O2	.	.	.	-	.	.	.	.
C/C(=N\NC(=O)C(C)Oc1ccc([N+](=O)[O-])cc1)c1ccccn1 (stereo not drawn)	83	88	54	.	-	90	-	.	Gli-Sufu confirm=85;Gli cytotox=33;Wnt3a cs=56
COc1cc2c(c(OC)c1OC)-c1ccc(N(C)CC(OC)OC)c(=O)cc1[C@@H](NC(C)=O)CC2	-	57	68	99	75	-	63	132	Gli-Sufu confirm=58;Gli cytotox=34;Wnt3a cs=-
O=C(Nc1cccc(F)c1)N1CC(=O)N2[C@H](C1)[C@H](c1ccc(-c3ccccc3)cc1)[C@@H]2CO	.	.	.	-	.	.	.	.
COc1cccc(-c2ccc(C3[C@@H]4CN(S(=O)(=O)Cc5ccccc5)C[C@H]3N4)cc2)c1 (stereo partly drawn)	.	.	.	-	.	.	.	.
O=C(Cc1ccccn1)NCC[C@@H]1CC[C@H](NC(=O)c2ccccc2F)[C@@H](CO)O1	.	.	.	-	.	.	.	.
COc1ccc(C2=Nn3c([n+](C)c4ccccc43)SC2)cc1	-	81	60	84	-	112	-	.	Gli-Sufu confirm=86;Gli cytotox=-;Wnt3a cs=40
O=C(C1CC1)N1CCCCN2[C@@H](CO)[C@@H](c3ccc(-c4ccncc4)cc3)[C@@H]2C1	.	.	.	-	.	.	.	.
N=c1c2c(n(Cc3cccc(Cl)c3)c3c1CCC3)CCCC2	-	81	58	.	-	94	42	64	Gli-Sufu confirm=83;Gli cytotox=35;Wnt3a cs=36
CC1(C)Cc2c(c(N3CCOCC3)nc3sc(-c4ccc(C(=O)O)o4)c(N)c23)CO1	-	-	-	.	-	-	.	.
SMILES	Shn3 inh set2	Gli-Sufu antag	Mdm2 MdmX PPI	PAX8 reporter	CSC inhib	Beta cell apopt	Mdm2-MdmX conf	FLuc counter	others
O=C1/C(=C/c2ccccc2O)SC(=S)N1Cc1cccnc1	-	72	73	-	-	-	-	.	Gli-Sufu confirm=-;Gli cytotox=-;Wnt3a cs=-
COc1cc(-c2noc(C)c2/C=C/c2ccc(OC(C)=O)cc2)cc(OC)c1OC	-	-	84	69	109	-	90	94	Gli-Sufu confirm=69;Gli cytotox=58;Wnt3a cs=-
Cn1cncc1C#Cc1c(C=O)[nH]c2ccccc12	-	-	71	-	-	-	42	66
COc1ccc(/C=N/NC(=O)c2nc(-c3ccccc3)cc(-c3ccccc3)n2)cc1O	-	55	56	-	.	-	-	121	Gli-Sufu confirm=-;Gli cytotox=-;Wnt3a cs=-
CC(C)(C)c1ccc(C2CC2C(=O)N/N=C\c2ccc[nH]2)cc1 (stereo not drawn)	95	88	84	-	-	109	73	-	Gli-Sufu confirm=92;Gli cytotox=-;Wnt3a cs=43
C=CCOc1ccc2c(CC)cc(=O)oc2c1C	-	-	-	-	-	-	.	.
C/C(=N\NC(=O)c1nnn(-c2nonc2N)c1-c1ccccc1)c1ccccc1O	-	68	82	-	.	90	84	51
Cc1cccc(N=C2NN=C(c3ccc4c(c3)OCCO4)CS2)c1	-	-	-	.	-	-	.	.
Cc1cc(C)nc(/N=C(\N)Nc2ccc(-c3ccccc3)cc2)n1	92	67	52	-	-	-	-	.	Gli-Sufu confirm=-;Gli cytotox=-;Wnt3a cs=-
CCOc1ccc2c(c1)C(C)=CC(C)(C)N2S(=O)(=O)c1ccc(C)cc1	-	67	63	82	.	.	61	121	Gli-Sufu confirm=64;Gli cytotox=62;Wnt3a cs=-
CCNC(=O)C[C@H]1CC[C@@H]2[C@@H](COc3ccc(NC(=O)Nc4ccccc4Cl)cc3C(=O)N2C)O1	.	.	.	-	.	.	.	.
Cc1ccc(S(=O)(=O)N(C)C[C@H]2Oc3ccc(NS(=O)(=O)c4cccs4)cc3CC(=O)N([C@@H](C)CO)C[C@@H]2C)cc1	.	.	.	-	.	.	.	.
Cc1ccc(-c2nc(-c3ccccc3)no2)c(Cl)c1	-	67	52	-	-	.	62	163	Gli-Sufu confirm=69;Gli cytotox=80;Wnt3a cs=103
CCOC(=O)c1sc(N/N=C/c2ccc(N(C)C)cc2)nc1C	-	-	-	-	-	-	.	.
N#Cc1c(-c2cccc(Br)c2)cc(-c2cccnc2)nc1N	-	-	-	.	-	-	.	.	Gli-Sufu confirm=-;Gli cytotox=-;Wnt3a cs=-
CCCC(=O)NC(c1ccccc1Cl)c1ccc2cccnc2c1O (stereo not drawn)	?	83	87	86	109	99	89	53	Gli-Sufu confirm=80;Gli cytotox=28;Wnt3a cs=69
O=C(Nc1ccc(F)cc1)N1CC(=O)N2[C@H](CO)[C@H](c3ccc(C#CC4CC4)cc3)[C@@H]2C1	.	.	.	-	.	.	.	.
